According to PubChem BioAssay (Tox21):
Inconclusive results are not listed. Activity calls are given as the source filed them. Unless noted, the call rests on the fitted dose curve; in most records, active means well fitted curve in the direction sought with a large enough effect in the repeat runs; inconclusive means weak or mixed curves; inactive means no such curve, though single readings can be large; an effect the other way counts as inactive or inconclusive.

Columns and labels:
[1] = qHTS assay to identify small molecule agonists of the androgen receptor (AR) signaling pathway in the presence of an antagonist - cell viability counter screen (AID 1259379); further: nearly all actives have a fitted effect of over 25% in size; further: potency means the concentration at half of the fitted maximal effect;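 on activity change, negative = cytotoxicity: MDA-kb2 human breast cancer cells carrying an MMTV luciferase reporter; series mostly up to about 92 µM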
In short: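 Seed MDA-kb2 at 3,000 cells/well; incubate 5 hr, 37C, 0% CO2. Add nilutamide to 3.0uM final, then pin compounds at 15 concentrations. Incubate 16 hr. Add CellTiter-Fluor at 15 hr, read fluorescence after 1 hr.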

[2] = qHTS assay to identify small molecule agonists of the estrogen receptor beta (ER-beta) signaling pathway - cell viability counter screen (AID 1259380); further: nearly all actives have a fitted effect of over 30% in size; further: potency means the concentration at half of the fitted maximal effect
In short: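 CellTiter-Glo read, 30 min RT, same wells as bla assay; cells ER-beta-UAS-bla HEK293T; 16 hr compound, 37C; medium 2% charcoal-stripped FBS.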

[3] = target: Androgen receptor (Homo sapiens) (UniProt P10275); assay: qHTS assay to identify small molecule agonists of the androgen receptor (AR) signaling pathway in the presence of an antagonist (AID 1259381; calls by dose curve; further: nearly all actives have a fitted effect of over 15% in size; further: potency means the concentration at half of the fitted maximal effect)
In short: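 Test compounds at 15 concentrations were incubated for 16hr with MDA-kb2 reporter cells in presence of 3.0uM nilutamide (final). Signal: ONE-Glo luciferase luminescence.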

[4] = qHTS assay to identify small molecule antagonists of the estrogen receptor beta (ER-beta) signaling pathway - cell viability counter screen (AID 1259382); further: nearly all actives have a fitted effect of over 55% in size; further: potency means the concentration at half of the fitted maximal effect; on activity change, negative = cytotoxicity: series mostly up to about 92 µM
In short: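 In this multiplexed counter screen, cells were seeded at 2,000 per well in medium with 2% charcoal-stripped FBS and incubated 6 hr before compound and 1nM final E2 were added. Sixteen hours later, ATP-based luminescence reported viability.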

[5] = target: Estrogen receptor (Homo sapiens) (UniProt P03372); assay: qHTS assay to identify small molecule agonists of the estrogen receptor alpha (ER-alpha) signaling pathway in the presence of an antagonist (AID 1259383; calls by dose curve; further: nearly all actives have a fitted effect of over 15% in size; further: potency means the concentration at half of the fitted maximal effect; on activation: top concentration of the series differs between compounds)
In short: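 Stably transfected VM7Luc4E2 reporter cells, kept 5 days in charcoal-stripped serum, received ICI-182,780 at 10.0nM final before compound addition. Following 22hr incubation at 37C and 5% CO2, luciferase signal was read by luminescence.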

[6] = qHTS assay to identify small molecule agonists or antagonists of the thyroid stimulating hormone receptor (TSHR) signaling pathway - wild type cell line counter screen (AID 1259384; calls by dose curve)
In short: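 Wild-type HEK293 cells were plated 18 h at 37 C/5% CO2, pin-dosed with compound plus Ro20-1724 medium, held 30 min at room temperature, then given cAMP-d2 and anti-cAMP-cryptate; fluorescence was read after 1 h. Fifteen concentrations, triplicate.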

[7] = target: Thyrotropin receptor (Homo sapiens) (UniProt P16473); assay: qHTS assay to identify small molecule antagonists of the thyroid stimulating hormone receptor (TSHR) signaling pathway (AID 1259385; calls by dose curve; further: nearly all actives have a fitted effect of over 20% in size)
In short: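 TSHR-HEK293 cells were plated and held 18 h at 37C/5% CO2, then given compound plus Ro20-1724 and stimulated with TSH at 1.5 ng/mL final. After 30 min at room temperature, cAMP was detected with cAMP-d2/anti-cAMP-cryptate (1 h) by fluorescence.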

[8] = qHTS assay to identify small molecule agonists of the estrogen receptor alpha (ER-alpha) signaling pathway in the presence of an antagonist - cell viability counter screen (AID 1259386);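 further: cells exposed to compounds for 22 h at 37 °C before the viability read; nearly all actives have a fitted effect of over 30% in size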; further: potency means the concentration at half of the fitted maximal effect; on activity change, negative = cytotoxicity: series mostly up to about 92 µM
In short: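 Viability counter screen using VM7Luc4E2 (full-length ER-alpha, four ERE-luciferase). The cells were treated with compounds alongside ICI-182,780 10.0nM for 22hr, and live-cell protease fluorescence was quantified with CellTiter-Fluor.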

[9] = target: Estrogen receptor beta (Homo sapiens) (UniProt Q92731); assay: qHTS assay to identify small molecule antagonists of the estrogen receptor beta (ER-beta) signaling pathway (AID 1259378; active means well fitted inhibition curve with a large enough effect in the signal ratio in the repeat runs, not every such curve was filed as active; the % refers to the signal ratio)
In short: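 ER-beta-UAS-bla HEK293T (GripTite) cells in 2% charcoal-stripped FBS medium were preincubated 6 hr at 37C, dosed with compound, then stimulated with 1 nM E2 (final) for 16 hr; beta-lactamase reporter read by B/G FRET fluorescence after 2 hr substrate loading.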
On the % scale 0 is the no-effect control and ±100 the full control effect.

Chain of Thyrotropin receptor (Homo sapiens) (P16473 whole entry, looked up): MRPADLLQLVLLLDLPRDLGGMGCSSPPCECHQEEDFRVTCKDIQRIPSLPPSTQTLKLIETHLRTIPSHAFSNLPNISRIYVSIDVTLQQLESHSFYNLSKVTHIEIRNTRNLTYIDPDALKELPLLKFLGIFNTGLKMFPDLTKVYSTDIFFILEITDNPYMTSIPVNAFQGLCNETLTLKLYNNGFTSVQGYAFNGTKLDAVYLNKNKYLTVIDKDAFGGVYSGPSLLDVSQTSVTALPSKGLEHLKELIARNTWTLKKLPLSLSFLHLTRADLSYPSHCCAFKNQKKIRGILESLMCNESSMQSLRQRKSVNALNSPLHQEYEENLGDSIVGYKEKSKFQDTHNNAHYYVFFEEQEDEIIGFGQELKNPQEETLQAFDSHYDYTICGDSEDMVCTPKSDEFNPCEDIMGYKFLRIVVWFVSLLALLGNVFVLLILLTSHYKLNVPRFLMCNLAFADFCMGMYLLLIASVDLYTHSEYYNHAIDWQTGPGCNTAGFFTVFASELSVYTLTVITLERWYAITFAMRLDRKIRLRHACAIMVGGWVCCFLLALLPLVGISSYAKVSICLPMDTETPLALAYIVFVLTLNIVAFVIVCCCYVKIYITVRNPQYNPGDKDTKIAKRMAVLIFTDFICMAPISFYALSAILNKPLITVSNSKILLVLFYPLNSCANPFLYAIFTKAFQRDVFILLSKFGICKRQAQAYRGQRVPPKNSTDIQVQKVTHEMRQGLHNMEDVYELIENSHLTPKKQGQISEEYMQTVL
Chain of Androgen receptor (Homo sapiens) (P10275 whole entry, looked up): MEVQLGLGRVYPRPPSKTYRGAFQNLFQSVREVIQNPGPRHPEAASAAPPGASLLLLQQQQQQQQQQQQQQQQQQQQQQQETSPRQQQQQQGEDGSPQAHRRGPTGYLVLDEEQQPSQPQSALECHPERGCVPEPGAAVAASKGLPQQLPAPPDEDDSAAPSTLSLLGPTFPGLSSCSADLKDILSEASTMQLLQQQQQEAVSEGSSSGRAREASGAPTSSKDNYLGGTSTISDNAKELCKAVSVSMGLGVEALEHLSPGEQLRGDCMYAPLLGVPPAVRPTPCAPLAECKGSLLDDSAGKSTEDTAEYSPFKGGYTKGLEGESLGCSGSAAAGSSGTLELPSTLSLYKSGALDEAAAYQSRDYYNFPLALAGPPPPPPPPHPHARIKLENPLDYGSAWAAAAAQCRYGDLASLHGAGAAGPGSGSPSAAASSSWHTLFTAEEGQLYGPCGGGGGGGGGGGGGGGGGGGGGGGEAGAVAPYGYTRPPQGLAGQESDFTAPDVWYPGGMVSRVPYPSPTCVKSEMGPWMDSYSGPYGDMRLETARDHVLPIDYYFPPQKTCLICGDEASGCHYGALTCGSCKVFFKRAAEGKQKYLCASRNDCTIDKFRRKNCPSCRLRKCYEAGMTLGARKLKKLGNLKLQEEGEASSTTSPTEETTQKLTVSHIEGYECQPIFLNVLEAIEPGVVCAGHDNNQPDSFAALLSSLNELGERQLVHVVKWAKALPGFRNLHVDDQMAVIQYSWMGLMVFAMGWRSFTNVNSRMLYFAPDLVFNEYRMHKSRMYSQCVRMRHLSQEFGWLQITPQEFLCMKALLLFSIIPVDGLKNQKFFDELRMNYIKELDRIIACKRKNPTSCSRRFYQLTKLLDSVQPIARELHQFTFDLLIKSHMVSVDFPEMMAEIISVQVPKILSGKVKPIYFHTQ
Chain of Estrogen receptor (Homo sapiens) (P03372 whole entry, looked up): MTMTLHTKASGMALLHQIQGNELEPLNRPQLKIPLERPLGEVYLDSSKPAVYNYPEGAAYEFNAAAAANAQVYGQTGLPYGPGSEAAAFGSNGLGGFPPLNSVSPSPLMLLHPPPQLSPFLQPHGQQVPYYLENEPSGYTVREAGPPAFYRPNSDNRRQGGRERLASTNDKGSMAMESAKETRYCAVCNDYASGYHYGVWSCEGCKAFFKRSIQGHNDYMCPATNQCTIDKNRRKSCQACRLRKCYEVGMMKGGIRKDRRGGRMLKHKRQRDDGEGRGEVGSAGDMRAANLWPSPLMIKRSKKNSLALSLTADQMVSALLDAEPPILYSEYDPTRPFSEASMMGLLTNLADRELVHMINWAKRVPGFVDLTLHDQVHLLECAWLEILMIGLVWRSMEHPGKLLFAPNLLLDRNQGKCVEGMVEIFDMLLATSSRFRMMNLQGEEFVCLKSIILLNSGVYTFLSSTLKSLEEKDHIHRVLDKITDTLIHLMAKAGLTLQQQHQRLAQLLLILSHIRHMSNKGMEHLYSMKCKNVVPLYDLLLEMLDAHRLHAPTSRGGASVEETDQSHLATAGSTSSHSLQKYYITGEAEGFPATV
Chain of Estrogen receptor beta (Homo sapiens) (Q92731 whole entry, looked up): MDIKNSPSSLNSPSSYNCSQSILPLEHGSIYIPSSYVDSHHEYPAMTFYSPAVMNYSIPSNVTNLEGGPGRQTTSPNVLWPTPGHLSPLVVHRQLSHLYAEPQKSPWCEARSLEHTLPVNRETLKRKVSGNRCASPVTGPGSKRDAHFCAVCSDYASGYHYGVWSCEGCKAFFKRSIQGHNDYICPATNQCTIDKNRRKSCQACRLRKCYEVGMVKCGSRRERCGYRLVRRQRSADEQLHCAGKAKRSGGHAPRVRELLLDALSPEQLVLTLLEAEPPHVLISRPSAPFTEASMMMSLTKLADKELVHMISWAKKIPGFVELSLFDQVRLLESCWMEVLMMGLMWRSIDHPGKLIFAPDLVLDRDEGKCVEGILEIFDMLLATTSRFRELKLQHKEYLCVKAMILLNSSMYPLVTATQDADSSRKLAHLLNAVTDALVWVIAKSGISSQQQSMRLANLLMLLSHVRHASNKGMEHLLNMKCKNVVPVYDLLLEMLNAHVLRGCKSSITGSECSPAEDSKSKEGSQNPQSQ

C[C@@H](c1ncncc1F)C(O)(Cn1cncn1)c1ccc(F)cc1F (some centres not stated)
inactive: Potency [1] | Potency [2] | Potency [3] | Potency [4] | Potency [5] | Potency [6] | Potency [7] | Potency [8]

CCCCCC[C@@H](O)C/C=C\CCCCCCCC(=O)OC
inactive: Potency [1] | Potency [2] | Potency [3] | Potency [4] | Potency [5] | Potency [6] | Potency [7] | Potency [8]

C/C(=C(\CCOP(=O)(O)O)SC(=O)c1ccccc1)N(C=O)Cc1cnc(C)nc1N
inactive: activity change, negative = cytotoxicity [1] 1.6% [at 8.39 µM] | activity change, negative = cytotoxicity [2] 7.29% [at 8.39 µM] | activation [3] -1.54% [at 8.39 µM] | activity change, negative = cytotoxicity [4] 2.09% [at 8.39 µM] | activation [5] 0.094% [at 8.39 µM] | cAMP activity change [6] -0.23% [at 8.39 µM, stronger effect = higher value] | activity change, negative = inhibition [7] -1.28% [at 8.39 µM] | activity change, negative = cytotoxicity [8] 1.33% [at 8.39 µM]

C[C@@H]1C[C@H]2[C@@H]3CCC4=CC(=O)C=C[C@]4(C)[C@@]3(F)[C@@H](O)C[C@]2(C)[C@@]1(O)C(=O)COC(=O)c1ccncc1
inactive: Potency [1] | Potency [4] | Potency [5] | Potency [6] | Potency [8]
active: Potency [2] 29.8 µM | Potency [3] 0.0067 µM

CN1CCC(=C2c3ccccc3Sc3ccccc32)CC1
active: Potency [2] 23.7 µM | Potency [4] 21.1 µM
inactive: Potency [1] | Potency [3] | Potency [5] | Potency [8]

Nc1ccc(N)c2c1C(=O)c1ccccc1C2=O
active: Potency [1] 21.7 µM | Potency [2] 7.7 µM | Potency [8] 9.69 µM
inactive: Potency [9] | Potency [3]

Cc1c(N)cccc1[N+](=O)[O-]
inactive: Potency [9] | Potency [1] | Potency [2] | Potency [4] | Potency [5] | Potency [6] | Potency [8]

COc1ccc(C(=O)Nc2nc3ccccc3c(NCc3ccccc3)c2C#N)cc1
inactive: Potency [9] | Potency [1] | Potency [4] | Potency [5]
active: Potency [2] 27.3 µM

O=CC1CC=CCC1 (configuration not stated)
inactive: Potency [1] | Potency [2] | Potency [3] | Potency [4] | Potency [5] | Potency [6] | Potency [7] | Potency [8]

CC(COCCO)OCCO (configuration not stated)
inactive: Potency [1] | Potency [2] | Potency [3] | Potency [4] | Potency [6] | Potency [7] | Potency [8]

Nc1c(CC(=O)O)cccc1C(=O)c1ccc(Br)cc1
inactive: Potency [1] | Potency [2] | Potency [4] | Potency [5] | Potency [6] | Potency [7] | Potency [8]

COC(C)OC
inactive: Potency [1] | Potency [2] | Potency [4] | Potency [5] | Potency [6] | Potency [8]

O=C(O)CC(=O)C(=O)O
inactive: Potency [1] | Potency [2] | Potency [4] | Potency [6] | Potency [7]

C=CC1CC2C=CC1C2 (configuration not stated)
inactive: Potency [1] | Potency [2] | Potency [4] | Potency [5] | Potency [8]

CCCC(=O)Nc1ccc(O)c(C(C)=O)c1
inactive: Potency [1] | Potency [2] | Potency [4] | Potency [5] | Potency [6] | Potency [7] | Potency [8]

O=C(OCCCCCCOC(=O)c1ccccc1)c1ccccc1
inactive: Potency [1] | Potency [2] | Potency [4] | Potency [5] | Potency [6] | Potency [7] | Potency [8]

N=c1ccn2c(n1)O[C@H]1[C@H](O)[C@@H](CO)O[C@H]12
inactive: Potency [1] | Potency [2] | Potency [4] | Potency [5] | Potency [6] | Potency [7] | Potency [8]

C[N+]1(C)CCC(OC(=O)C(O)(c2ccccc2)C2CCCC2)C1 (configuration not stated)
inactive: Potency [1] | Potency [2] | Potency [4] | Potency [5] | Potency [6] | Potency [7] | Potency [8]

C/C=C(/C(=C/C)c1ccc(OC(C)=O)cc1)c1ccc(OC(C)=O)cc1
inactive: Potency [1] | Potency [2] | Potency [4] | Potency [6] | Potency [7] | Potency [8]
active: Potency [5] 0.0133 µM

OC(C#CCN1CCCC1)(c1ccccc1)c1ccccc1
inactive: Potency [1] | Potency [2] | Potency [4] | Potency [6] | Potency [7] | Potency [8]

CNC(=O)CN(CCN(CCN(CC(=O)[O-])CC(=O)NC)CC(=O)[O-])CC(=O)[O-].O.[Gd+3]
inactive: Potency [1] | Potency [2] | Potency [4] | Potency [5] | Potency [8]

CC1=CC=C(C(C)C)CC1
inactive: Potency [1] | Potency [2] | Potency [4] | Potency [5] | Potency [8]

CC(C)O.CC(C)O.CCOC(=O)/C=C(\C)O.CCOC(=O)/C=C(\C)O.[Ti]
inactive: Potency [1] | Potency [2] | Potency [4] | Potency [6] | Potency [7] | Potency [8]

CC1CCC(=O)C1=O (configuration not stated)
inactive: Potency [1] | Potency [2] | Potency [4] | Potency [5] | Potency [6] | Potency [8]

NC(=O)C(c1ccccc1)(c1ccccc1)[C@@H]1CCN(CCc2ccc3c(c2)CCO3)C1
inactive: Potency [1] | Potency [2] | Potency [4] | Potency [5] | Potency [6] | Potency [7] | Potency [8]

Nc1ccccc1S(=O)(=O)c1ccccc1
inactive: Potency [1] | Potency [2] | Potency [4] | Potency [6] | Potency [7] | Potency [8]

O=C1c2ccccc2S(=O)(=O)N1CCCCN1CCN(c2ncccn2)CC1
inactive: Potency [1] | Potency [2] | Potency [4] | Potency [5] | Potency [6] | Potency [7] | Potency [8]

CCCCCCCC#N
inactive: Potency [1] | Potency [2] | Potency [4] | Potency [6] | Potency [7] | Potency [8]

CC/C=C\CCOC(=O)CC
inactive: Potency [1] | Potency [2] | Potency [4] | Potency [6] | Potency [7] | Potency [8]

CCOC(=O)C1=C[C@]2(CC)CCCN3CCc4c(n1c1ccccc41)[C@@H]32
inactive: Potency [1] | Potency [4] | Potency [5] | Potency [6] | Potency [8]
active: Potency [2] 26.6 µM

CCCCCCCC/C=C\CCCCCCCC(=O)OCC
inactive: Potency [1] | Potency [2] | Potency [4] | Potency [6] | Potency [7] | Potency [8]

CCCCCCCCCCCc1ccccc1
inactive: Potency [1] | Potency [2] | Potency [4] | Potency [5] | Potency [6] | Potency [7] | Potency [8]

COCCCN1CCC(NC(=O)c2cc(Cl)c(N)c3c2OCC3)CC1
inactive: Potency [1] | Potency [2] | Potency [4] | Potency [6] | Potency [7] | Potency [8]

CC(C)Cc1ccc(C(C)C(=O)OCc2ccccn2)cc1 (configuration not stated)
inactive: Potency [1] | Potency [2] | Potency [4] | Potency [5] | Potency [6] | Potency [8]

C[Si](C)(CCCN)O[Si](C)(C)CCCN
inactive: Potency [1] | Potency [2] | Potency [4] | Potency [5] | Potency [6] | Potency [7] | Potency [8]

O=C(O)c1ccco1
inactive: Potency [1] | Potency [2] | Potency [4] | Potency [5] | Potency [6] | Potency [7] | Potency [8]

CN(C)c1ccc(/C=C/c2ccc([N+](=O)[O-])cc2)cc1
inactive: activity change, negative = cytotoxicity [1] 4.91% [at 8.39 µM] | activity change, negative = cytotoxicity [2] -2.6% [at 8.39 µM] | activity change, negative = cytotoxicity [4] -2.95% [at 8.39 µM] | cAMP activity change [6] 6.39% [at 8.39 µM, stronger effect = higher value] | activity change, negative = inhibition [7] -4.14% [at 8.39 µM] | activity change, negative = cytotoxicity [8] 3.06% [at 8.39 µM]

O=C1CCC(=O)O1
inactive: Potency [1] | Potency [2] | Potency [4] | Potency [5] | Potency [8]

CCCCc1ncc(/C=C(\Cc2cccs2)C(=O)O)n1Cc1ccc(C(=O)O)cc1
inactive: Potency [1] | Potency [2] | Potency [4] | Potency [6] | Potency [7] | Potency [8]

O=C(O)c1ccc(-n2nc(-c3ccccc3O)nc2-c2ccccc2O)cc1
inactive: Potency [1] | Potency [2] | Potency [4] | Potency [5] | Potency [8]

ClCCOCCOCCCl
inactive: Potency [1] | Potency [2] | Potency [4] | Potency [5] | Potency [6] | Potency [7] | Potency [8]

CCCCC(CC)COC(=O)CCCCCCCCC(=O)OCC(CC)CCCC (configuration not stated)
inactive: Potency [1] | Potency [2] | Potency [4] | Potency [5] | Potency [6] | Potency [7] | Potency [8]

CN(C)c1ccc(CCO)cc1
inactive: Potency [1] | Potency [2] | Potency [4] | Potency [5] | Potency [6] | Potency [7] | Potency [8]

C=C(C)C(=O)OCCO
inactive: Potency [1] | Potency [2] | Potency [4] | Potency [5] | Potency [6] | Potency [8]

O=C(OCCc1ccccc1)c1ccccc1
inactive: Potency [1] | Potency [2] | Potency [4] | Potency [6] | Potency [7] | Potency [8]
